# The campaign covered roughly 300,000 compounds. About 2,300 (0.77%) were called active.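 Rule for the calls: active = mean activation of at least 80% with every replicate also reaching 80%; inconclusive = mean reaches 80% but some replicate falls short; inactive = the rest.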 Only a selection was taken, and actives are over-represented in it overall. Where a SMILES comes first, the peptide text is derived from it. [ ]: non-standard residue; d: D form. ξ: configuration not given here. Ac5c = NC1(C(=O)O)CCCC1; ξS = NC(CO)C(=O)O
# Test: activators of MITF-driven TRPM1 promoter reporter, primary screen, cell-based, SK-MEL-5, luciferase, single point (AID 588334);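 note: 0% = neutral control wells and 100% = parthenolide positive control wells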
# Details: SK-MEL-5 TRPM1-promoter luciferase, 24 h; at 12.5 µM; active compounds read high; % of positive control, neutral wells = 0
row,SMILES,activation
1,COC(=O)c1ccc(NC(=O)Nc2ccc(C)cc2)cc1,25.4% (inactive)
2,CCCCc1ccc(NC(=S)N2CCCC(CO)C2)cc1 (centres undefined),105% (active)
3,FC(F)(F)c1ccc(-c2cccc3c2C2CC3CCN2Cc2ccccc2)cc1 (centres undefined),-0.65% (inactive)
4,Cc1ccc(NC(=O)C(=O)NCc2ccco2)c(C)c1,72.2% (inactive)
5,CCOC(=O)c1ccc(NC(=O)CNC(=O)c2ccco2)cc1,7.02% (inactive)
6,CCS(=O)(=O)Nc1ccc(C(=O)NCCSc2ccccc2)cc1,82.4% (active)
7,O=C(O)c1ccc(Cn2cnc3c(=S)nc[nH]c32)cc1,6.13% (inactive)
8,O=C(NC1CCCCCC1)c1cccnc1Sc1ccc(Cl)cc1,6.6% (inactive)
9,CC1CCCN(c2ccc(C(=O)NCCc3ccccc3)cn2)C1 (centres undefined),126% (active)
10,CC(C)COC(=O)c1ccc(NC(=O)C2C3C=CC(C3)C2C(=O)O)cc1 (centres undefined),105% (active)
11,Cn1c(-c2ccc(F)cc2)cc2onc(-c3ccccc3Cl)c2c1=O,76.3% (inactive)
12,Cc1c(NS(=O)(=O)c2cccc(C(=O)Nc3ccc(SC(F)F)cc3)c2)c(=O)n(-c2ccccc2)n1C,-11% (inactive)
13,N#CC(=C1CCCC1)c1nc(-c2ccc(Cl)cc2)cs1,91.3% (active)
14,C[C@]12c3[nH]c4ccc(Cl)cc4c3CCN1C(=O)[C@@H](CC(=O)NCCCn1ccnc1)C[C@@H]2C(=O)N1CCOCC1,13.5% (inactive)
15,COc1ccc(-c2ccc3c(c2)C2CC3CCN2CCC#N)cc1 (centres undefined),0.239% (inactive)
16,CCc1ccccc1OCC(=O)Nc1ccc2c(c1)OCCO2,89.7% (active)
17,N#CCc1c[nH]c2ccc([N+](=O)[O-])cc12,11.4% (inactive)
18,O=C(c1noc2c1CCCC2)N1CCc2ccccc2C1,127% (active)
19,CC[C@]12c3[nH]c4cc(CCC(=O)N(C)C)ccc4c3CCN1C(=O)[C@@H](CC(=O)NCC13CC4CC(CC(C4)C1)C3)C[C@@H]2C(=O)N1CCN(C(=O)C2CC2)CC1,5.19% (inactive)
20,CCOC(=O)C(CO)NC(=O)C1(NC(C)=O)CCCC1 (centres undefined) (Ac-[Ac5c]-[ξS]-OEt),14.3% (inactive)
21,O=C(Nc1cccc(S(=O)(=O)N2CCCCC2)c1)c1cncc(Br)c1,-5.18% (inactive)
22,CC1(C)C[C@H]2C3=CCC4[C@@]5(C)CC[C@H](O)[C@](C)(CO)C5CC[C@@]4(C)[C@]3(C)C[C@@H](O)[C@@]2(CO)[C@@H](O)[C@@H]1O (some centres undefined),-11.2% (inactive)
23,COc1ccc(C(=S)Nc2ccccc2)cc1,33.5% (inactive)
24,O=c1c(Cl)c(NC2CC2)cnn1-c1ccccc1,6.24% (inactive)
25,C=CCn1c(=O)n(C)c2c(=O)n(C)c(=O)n(C)c21,-2.68% (inactive)

row,SMILES,activation
1,CCCCN1CC(COc2ccccc2)Oc2cccc(F)c2S1(=O)=O (centres undefined),-2.06% (inactive)
2,CS(=O)(=O)N1CCN(C(=O)Cc2ccccc2)CC1,-6.87% (inactive)
3,COc1cccc(/C=N\Nc2nncc(-c3ccccc3)n2)c1,27.3% (inactive)
4,CC(C)n1cnc2c(NCc3ccccc3)cc(OCC3CCN(C)CC3)cc21,-31% (inactive)
5,O=C(NCCC1=CCCCC1)C1CCN(Cc2cnn(-c3ccccc3)c2-n2cccc2)CC1,11.4% (inactive)
6,C=CCn1c(SCn2nnc3ccccc3c2=O)nnc1-c1ccc(Cl)cc1,-11% (inactive)
7,CC[C@]12c3[nH]c4ccc(Cl)cc4c3CCN1C(=O)[C@@H](CC(=O)NCCCOC)C[C@@H]2C(=O)N1CCN(C(=O)C2CC2)CC1,-3.13% (inactive)
8,O=C(OCc1ccccc1F)c1ccc2c(c1)OCCO2,126% (active)
9,COc1ccc(/C=N/NC(=O)Nc2ccc3nsnc3c2)c(OC)c1,4.9% (inactive)
10,Cc1ccoc1C(=O)Nc1cccc(Oc2ccccc2)c1,87% (active)
11,CN(C)C(CNC(=O)c1cc2ccccc2o1)c1ccccc1 (centres undefined),1.76% (inactive)
12,O=C(c1cnn2ccccc12)N1CCc2ccccc21,91.5% (active)
13,C=CCn1c(SCc2c(C)noc2C)nc2sc3c(c2c1=O)CCC(C)C3 (centres undefined),-11.8% (inactive)
14,CC(C)c1ccc(NC(=O)Cn2ncc3ccccc32)cc1,93% (active)
15,Cc1cccc(NC(=O)COc2ccc(Br)cc2C)n1,198% (active)
16,O=C1NC[C@@H](c2ccccc2)OC(=O)[C@H](Cc2ccc(F)cc2)CC/C=C/C[C@H]1CC(=O)N(CCO)Cc1ccccc1,-2.43% (inactive)
17,COc1ccc(N=Nc2ccc(O)c(P(=O)(c3ccccc3)c3ccccc3)c2)cc1,5.85% (inactive)
18,O=C(Nc1ccccc1)Oc1cccc2cccnc12,-34.4% (inactive)
19,O=C(c1ccc(CSc2ccccc2)cc1)N1CCCCCC1,61.5% (inactive)
20,COc1ccc2[nH]c3c(c2c1)CCN1C(=O)C(CC(=O)NCc2cccc(C(F)(F)F)c2)C[C@H](C(=O)N2CCOCC2)[C@@]31C (some centres undefined),2.71% (inactive)
21,COc1ccc2sc(-c3ccc(N(C)C)cc3)c(-c3ccc4cc[nH]c4c3)c2c1,102% (active)
22,Cc1ccc(Nc2c(O)nc[nH]c2=O)cc1C,-6.95% (inactive)
23,COc1ccc([C@H]2CC(=O)C=C(c3ccc(C)cc3)C2)cc1,18.7% (inactive)
24,CCCCNC(=O)C(C)N(CCN(C)C)C(=O)CCCCCN1C(=O)NC(c2ccc(Cl)cc2)C(C(=O)OCc2ccccc2)=C1C (centres undefined),-93.7% (inactive)
25,COc1ccc(/C=C2/CCCc3ccccc3C2=O)cc1,39.3% (inactive)

row,SMILES,activation
1,Cc1ccc(OCc2cc(C(=O)N(C)CCn3ccnc3C)no2)cc1C,11% (inactive)
2,O=C(Nc1cccc(F)c1)NC1CCCCCCC1,119% (active)
3,CC(=O)Nc1ccc(NC(=O)COC(=O)C2CCC(C(C)(C)C)CC2)cc1 (centres undefined),-0.038% (inactive)
4,O=S(=O)(Nc1ccc2ccccc2c1)N1CCCCC1,3.28% (inactive)
5,O=C(NNC(=S)NC1CCCCC1)c1ccccc1Cl,9.14% (inactive)
6,O=C(OCC(=O)N1CCCC1)c1ccco1,4.95% (inactive)
7,Cc1ccc(NC(=S)NCc2ccccc2Cl)c(C)c1,-11.2% (inactive)
8,Cc1nc2cc(NC(=O)NC3CC3)ccc2n1C,13.8% (inactive)
9,O=C(C[C@H]1C[C@H](C(=O)N2CCOCC2)[C@@]2(CCC3CCCC3)c3[nH]c4ccc(Cl)cc4c3CCN2C1=O)NCc1ccco1,-16.1% (inactive)
10,COCCOC(=O)c1[nH]c2c(c1C)C(=O)CC(c1ccc(OC)cc1)C2 (centres undefined),8.85% (inactive)
11,CC(=O)c1sc(NC(=O)CCCOc2ccccc2C)nc1C,-1.04% (inactive)
12,CCN1CCC(O)(/C=C/c2ccc(C)cc2)C(C(=O)/C=C/c2ccc(C)cc2)C1 (centres undefined),-75.9% (inactive)
13,COc1cc(C(=O)N2CCN(S(=O)(=O)c3ccc(C(C)C)cc3)CC2)ccc1OCC(=O)N1CCOCC1,-0.869% (inactive)
14,CC(C)(C)c1nnc2sc(SCC(O)=C(C#N)c3nc4ccccc4[nH]3)nn2c1=O,7.19% (inactive)
15,Clc1ccccc1SCc1nc2ccccc2[nH]1,98.6% (active)
16,Nc1c(C(=O)Nc2ccc3c(c2)OCCO3)nnn1Cc1ccccc1,81.1% (active)
17,COc1cccc(C(=O)CC(=O)C(=O)Nc2ccc([N+](=O)[O-])cc2C)c1,0.189% (inactive)
18,O=C(CSc1nnc(-c2ccco2)n1CC1CCCO1)c1ccccc1 (centres undefined),5.67% (inactive)
19,COc1cc(/C=C/c2ccc(/C=C/c3cc(OC)c(OC)c(OC)c3)cc2)cc(OC)c1OC,-15.7% (inactive)
20,CC(=O)c1cnc(-c2ccccc2)s1,13.4% (inactive)
21,Cc1ccnc(NC(=O)c2ccc(NC(=O)c3ccco3)cc2)c1,109% (active)
22,COc1ccc(C(=O)NC(=S)NC2CCCCC2)cc1,73.7% (inactive)
23,Cc1c(CCC(=O)O)c(=O)oc2cc(OCc3ccc(Br)cc3)ccc12,-2.55% (inactive)
24,CCN(CC)C(=O)[C@H]1C[C@H](CC(=O)NCC23CC4CC(CC(C4)C2)C3)C(=O)N2CCc3c([nH]c4cc(CCC(=O)N(C)C)ccc34)[C@]12C,-10.9% (inactive)
25,O=C1C[C@@H]2c3c(cccc3CN1Cc1ccccc1)C[C@@H](O)[C@H]2O,8.46% (inactive)

row,SMILES,activation
1,COc1ccc(-c2ccc3c(c2)[C@@H]2C[C@H](N(C)S(=O)(=O)c4ccccc4)[C@H]([C@H](C)O)C(=O)N2CC3)cc1,-7.92% (inactive)
2,COc1ccc(CN2C(CC(=O)Nc3cccnc3)c3ccc(C(F)(F)F)cc3S2(=O)=O)cc1 (centres undefined),11.4% (inactive)
3,C1=C(CCNc2ncnc3c2cnn3-c2ccccc2)CCCC1,94.3% (active)
4,O=Cc1ccc(Oc2cccc(C(F)(F)F)c2)nc1,2.89% (inactive)
5,CSc1ccccc1NC(=O)c1cc(Cl)sc1Cl,3.8% (inactive)
6,CCCN(CCC)S(=O)(=O)c1cc2c(cc1Br)CCN2C(=O)CC,3.88% (inactive)
7,CSc1ccccc1OCc1cc(C(=O)N(C)CCc2c(C)n[nH]c2C)no1,1.76% (inactive)
8,O=C(CSCc1ccccc1)N1CCc2ccccc21,95% (active)
9,O=C(Cc1ccc(Cl)cc1)c1ccccc1,89.3% (active)
10,Cc1ccc(CSc2nnc(-c3cnccn3)n2C)cc1,12.1% (inactive)
11,Cc1ccc(C(=O)O)c(NC=O)c1OCc1ccccc1,11% (inactive)
12,CCOc1ccc(C(=O)Nc2cccc(-c3ccc4nncn4n3)c2)cc1,52.8% (inactive)
13,CCNC(=O)N(CC)C[C@H]1N[C@@](CC)(C(=O)OC)[C@H]2C(=O)N(Cc3ccccc3)C(=O)[C@@H]12,0.033% (inactive)
14,CS(=O)(=O)N1CCc2cc(C(=O)Nc3ccccc3)ccc21,49.3% (inactive)
15,Cc1ccc2nc(N3CCN(C(=O)c4ccco4)CC3)sc2c1,103% (active)
16,O=C(Nc1ccc2ccccc2c1[N+](=O)[O-])c1ccccc1,37.5% (inactive)
17,Clc1ccc(-c2csc(-c3ccncc3)n2)cc1,33.5% (inactive)
18,CC(C)OC(=O)CN1C(=O)C(=O)c2ccccc21,-5.18% (inactive)
19,CCC(CO)Oc1cc(NC(=O)c2cccc3ccccc23)c2ncn(C(C)C)c2c1 (centres undefined),-4.63% (inactive)
20,COc1ccc(Nc2nnc(C)c3ccccc23)cc1,24.4% (inactive)
21,CC(C)c1ccc(/C=C/C(=O)NNC(=O)c2cccnc2)cc1,9.02% (inactive)
22,COc1ccc(-c2noc(CCCC(=O)NC3CCCC3)n2)cc1OC,4.98% (inactive)
23,Cc1ccc(NC(=S)Nc2ncccc2C)c(C)c1,92.2% (active)
24,O=C(/C=C/Nc1ccccc1)c1cnc(-c2ccccc2)s1,37.6% (inactive)

# Source: PubChem BioAssay AID588334 (Broad Institute, 2011)
